Assay outcomes (PubChem)
Most compounds without a hit are left out; they make up all but 12% or so of the library.
BAZ2B block: inhibitors of human BAZ2B bromodomain | Potency, µM (titrated, usually from 114 µM), for the others: top-dose activity change, negative = inhibition, usual class: inhibitors | AID 504333 | AlphaScreen BAZ2B-H3K14Ac peptide displacement | Q9UIF8 | 360,000 compounds, 4.4% hits; further: on the % scale 0 is the no-effect control and ±100 the full control effect; nearly all actives have a fitted effect of over 60% in size
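AlphaScreen luminescence quantifies BAZ2B engagement of H3K14Ac peptide; the protein and biotinylated peptide are both at 50 nM final, buffer PBS pH 7.4 with 0.01% Tween-20, all steps at room temperature.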
HP1b chromo inh: blocks HP1-beta chromodomain binding to methylated histone tails | Potency, µM (highest dose often 114 µM), for inactives: at the highest dose activity change, negative = inhibition, most hits filed as inhibitors | 390,000 compounds, 0.56% hits | P83916 | AlphaScreen HP1-beta / biotin-H3K9me3 peptide binding; further: nearly all actives have a fitted effect of over 70% in size
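Compound inhibition of the preformed complex between 50 nM HP1-beta and 50 nM biotinylated H3K9me3 peptide was read by AlphaScreen. Buffer was PBS pH 7.4 with 0.01% Tween-20. Incubations ran 30 min at room temperature, with 10 ug/mL donor/acceptor beads.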
JMJD2A Tudor: blocks the human JMJD2A Tudor domain. Potency, µM (titrated, usually from 114 µM), inactives show top-dose activity change, negative = inhibition, hits mostly inhibitors. AID 504339. O75164. 390,000 compounds, 4.4% hits. AlphaScreen JMJD2A-Tudor / H3K4me3 peptide binding; further: on the % scale 0 is the no-effect control and ±100 the full control effect; nearly all actives have a fitted effect of over 50% in size
Sfp PPTase inh: Sfp phosphopantetheinyl transferase inhibition; AID 1490; Biochemical Sfp PPTase activity, qHTS; Potency, µM, without a hit: largest response in the series, negative = inhibition, hits mostly inhibitors; 310,000 compounds, 3.5% hits; Q9F4F7;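 further: the enzyme is Sfp with the accession as filed and its product quenches rhodamine fluorescence; 0% = enzyme reaction without inhibitor and -100% = no enzyme wells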
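Sfp 15 nM + cpd, 15 min RT; start w/ rhodamine-CoA 5 uM, BHQ-2-YbbR 12.5 uM (final); 50 mM Hepes pH 7.6, 10 mM MgCl2, 0.01% NP-40, 0.01% BSA; read 525/598 nm at 0 and 30 min.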
G9a block: blocks human histone lysine methyltransferase G9a; Q96KQ7; 350,000 compounds, 8.8% hits; G9a H3K9 monomethylation, AlphaScreen, 2 h; Potency, µM (series often up to 102 µM), inactives show at the top dose activity, negative = inhibition, usual class: inhibitors; further: on the % scale 0 is the no-effect control and ±100 the full control effect; nearly all actives have a fitted effect of over 75% in size
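AlphaScreen detection with an anti-monomethyl H3K9 antibody quantified product after a 2 h room-temperature reaction containing 500 nM biotinylated H3K9 peptide, 20 µM SAM and 20 nM enzyme, which had been preincubated 15 min with compound.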
TDP1 block: TDP1 (human) enzyme inhibition; Q9NUW8; recombinant TDP1, AlphaScreen DNA substrate cleavage; Potency, µM (titrated, usually from 130 µM), without a hit: at the top dose activity change, negative = inhibition, hits mostly inhibitors; 350,000 compounds, 0.28% hits; AID 485290; further: on the % scale 0 is the no-effect control and ±100 the full control effect; nearly all actives have a fitted effect of over 40% in size
Target sequence (Q9NUW8 whole entry, looked up): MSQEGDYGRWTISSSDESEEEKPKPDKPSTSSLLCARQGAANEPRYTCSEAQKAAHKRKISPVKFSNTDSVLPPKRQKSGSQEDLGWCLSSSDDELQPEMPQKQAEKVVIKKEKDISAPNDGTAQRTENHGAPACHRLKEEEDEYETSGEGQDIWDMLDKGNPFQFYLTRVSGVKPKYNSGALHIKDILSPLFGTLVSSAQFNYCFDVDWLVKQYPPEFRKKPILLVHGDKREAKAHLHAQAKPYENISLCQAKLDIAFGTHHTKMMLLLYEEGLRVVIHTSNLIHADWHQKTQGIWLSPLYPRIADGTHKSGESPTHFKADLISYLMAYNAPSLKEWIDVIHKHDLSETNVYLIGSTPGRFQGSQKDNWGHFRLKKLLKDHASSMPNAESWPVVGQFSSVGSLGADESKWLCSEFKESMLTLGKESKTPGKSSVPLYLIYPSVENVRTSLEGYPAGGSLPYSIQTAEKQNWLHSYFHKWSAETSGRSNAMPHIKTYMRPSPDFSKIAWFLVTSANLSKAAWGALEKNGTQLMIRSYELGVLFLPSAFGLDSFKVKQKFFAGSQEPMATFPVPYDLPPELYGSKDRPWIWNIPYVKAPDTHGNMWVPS
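Tdp1 1 nM final; 15 min RT w/ cpd; substrate 15 nM, 5 min; beads 10 ug/ml, 10 min; AlphaScreen read. Neg ctrl: no enzyme.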
* marks the source's active call; other numbers are inactive results; u = inconclusive; x = no result given; [ ] = another dose, or the depositor's remark. The call rests on the fitted dose curve; in most records, active means well fitted curve in the direction sought with a large enough effect; inconclusive means small, poorly fitted or top-dose-only effect, or another doubt; inactive means no such curve, though single readings can be large; an effect the other way counts as inactive or inconclusive. Potency means the concentration at half of the fitted maximal effect.

SMILES	BAZ2B block	HP1b chromo inh	JMJD2A Tudor	Sfp PPTase inh	G9a block	TDP1 block
CCCn1c(=N)n(CC(=O)c2ccc([N+](=O)[O-])cc2)c2ccccc21	35µM*	17%	-23%	u	40µM*	-2%
N#Cc1c(-c2c(Cl)cccc2Cl)noc1/C=C/Nc1ccc(C(=O)O)cc1	u	12%	-35%	5%	-37%	8%
Cc1cccc(C)c1NC(=O)N1CCC(C(N)=O)(N2CCCCC2)CC1	0%	16%	-15%	x	-1%[59 µM]	5%
O=C(COc1ccccc1)Nc1sc2c(c1C(=O)Nc1ccccc1Cl)CCCCC2	-14%	11%	-14%	x	u	-8%[12.3 µM]
CCOc1ccc(NS(=O)(=O)c2cccc(C(=O)N(C)Cc3ccco3)c2)cc1	-9%	18%	-12%	x	7%[2.33 µM]	0%[56.1 µM]
CCC(=O)Nc1sc(Cc2ccccc2)c(C)c1C(N)=O	u	-20%	u	u	x	12%
Cc1ccc(NC(=S)c2nc3ccccc3[nH]2)cc1	10µM*	u	u	12%	54%[0.501 µM]	13%
CN(CC(=O)Nc1ccc(Cl)c(Cl)c1)C(=O)CN1C(=O)NC2(CCCC2)C1=O	9%	5%	-21%	x	u	-9%[0.505 µM]
O=C(Nc1nnc(C2=COCCO2)o1)c1cccc([N+](=O)[O-])c1	79µM*	27%	-15%	7%	-21%	0%
CCC1(c2ccccc2)NC(=S)N(c2ccc(C)cc2)N1 (stereo unspecified)	-37%	37%	-35%	50µM*	u	9%
COC(=O)CN(C(=S)Nc1ccc(F)cc1)C1CC(=O)N(c2ccccc2)C1=O (stereo unspecified)	9%	10%	-15%	13%	-13%[59 µM]	-1%
O=C(NCc1ccco1)c1cc(S(=O)(=O)NC2CC2)ccc1Br	x	17%	-12%	x	x	-10%
CCc1ccc2c(c1)c(=O)c(S(=O)(=O)c1ccccc1)cn2CC(=O)Nc1ccc(OC)cc1	-9%	48%	-8%	x	-4%[59 µM]	6%
CC(C)(C)c1ccc(S(=O)(=O)/N=C2\C=C(NS(=O)(=O)c3ccccc3)C(=O)c3ccccc32)cc1	28µM*	u	25µM*	-9%	10µM*	11%
CCOc1ccc(NC(=S)NNC(=S)Nc2cccc(C(F)(F)F)c2)cc1	u	-2%	-24%	35µM*	x	6%
O=C(Nn1cnnc1)c1cc([N+](=O)[O-])cc([N+](=O)[O-])c1	-39%	17%	-14%	13%	-27%	3%
Cc1ccc(-n2c(-c3ccncc3)n[nH]c2=S)cc1	-2%	5%	22µM*	-6%	8.9µM*	u
O=C1C(=O)N(c2nccs2)C(c2ccccc2F)/C1=C(\O)c1ccc2c(c1)OCCO2 (stereo unspecified)	50µM*	0%	u	-3%	-11%[0.0925 µM]	5%
CCOC(=O)C(=Cc1cc(=O)c(OC)co1)C(=O)OCC	-3%	u	5%	6.3µM*	10µM*	-10%
Cc1ccc(/C=N/NC(=O)Cc2ccc(Cl)cc2)c(O)c1	-23%	-10%	u	18%	16%	50µM*
O=C(COc1ccccc1)NC1C(=O)N2C(C(=O)O)=C(Cl)CSC12 (stereo unspecified)	79µM*	0%	79µM*	-18%	35µM*	x
C=CCOC(=O)N[C@@H](CC(C)C)/C(C(=O)OC)=C(\C)NCc1ccccc1	x	x	x	-9%	x	-6%
Cc1cc(C)c(C(=O)N2CCCC(CNS(=O)(=O)c3cccs3)C2)o1 (stereo unspecified)	-19%	36%	-6%	5%	-2%	6%
NS(=O)(=O)c1ccc(-c2ccc(/C=N/NC(=O)c3ccc([N+](=O)[O-])cc3)o2)cc1	-4%	16%	-3%	12%	-5%	-3%
C#CCOCCOCCOCCNc1nc(N2CCN(C(=O)C([C@@H](C)CC)n3cc(C(N)CO)nn3)CC2)nc(N2CCN(C(=O)[C@H](CCC(=O)O)n3cc(C(N)Cc4ccc(O)cc4)nn3)CC2)n1 (stereo partly specified)	40µM*	x	x	-8%	-30%[12.7 µM]	0%
SMILES	BAZ2B block	HP1b chromo inh	JMJD2A Tudor	Sfp PPTase inh	G9a block	TDP1 block
COc1ccccc1OCCNC(=O)CSC(=S)N1CCCC1	-2%	13%	-11%	x	3%	-3%
COc1ccc(Oc2ncc3nc(-c4ccc(F)cc4)c(=O)n(CCC#N)c3n2)cc1	x	x	x	2%	-1%[0.501 µM]	x
O=C1N/C(=C/c2cccn2-c2ccc(F)cc2)C(=O)N1Cc1ccccc1	-9%	10%	-22%	-8%	-30%[59 µM]	6%
CCn1c2ccccc2c2cc(NC(=O)CN(C)CC(=O)Nc3ccc(N4CCOCC4)cc3)ccc21	28µM*	-17%	u	15%	40µM*	4%
Cc1csc(NC(=O)CSc2[nH]c(=O)ncc2C)n1	-11%	30%	-12%	x	6%	-13%[0.505 µM]
O=C(Nc1ccccc1)/C(=C/c1ccc([N+](=O)[O-])cc1)NC(=O)c1ccco1	-23%	19%	1%	-3%	18µM*	2%
O=C(CCc1ccccc1)NNC(=O)CCc1ccccc1	-11%	39%	6%	5%	13%	4%
CC1CCCC(C)N1C(=O)COC(=O)Cn1cnc2c1c(=O)n(C)c(=O)n2C (stereo unspecified)	-4%	13%	-14%	x	-29%	0%
CC(=O)/C(=C\c1ccccc1)CC(=O)O	x	x	x	23%	x	2%[56.1 µM]
COc1cc(CN2CCN(S(=O)(=O)c3ccc(NC(C)=O)cc3)CC2)cc(OC)c1OC	50µM*	u	22µM*	x	25µM*	-5%
COc1ccccc1-n1nnnc1SCC(=O)N(CC(C)C)C1CCS(=O)(=O)C1 (stereo unspecified)	-11%	35%	1%	9%	-8%	2%
c1ccc(-c2ccc(OCCCn3cncn3)cc2)cc1	56µM*	u	-14%[11.4 µM]	-25%	u	-2%
CCCCNC(=S)N1CCN(c2ccccc2Cl)CC1	13%	71%	11%[57.1 µM]	7%	2%	10%
CCN1CCN(C(=S)Nc2ccc(Cl)c(Cl)c2)CC1	3%	12%	-24%	-7%	u	5%
CCOc1ccc(Nc2nc(N)c([N+](=O)[O-])c(N3CCN(CC)CC3)n2)cc1	50µM*	u	u	1%	-11%[2.33 µM]	x
CC(=O)Nc1nc(=S)ss1	1%	-41%	-34%	16µM*	u	-5%
Cc1ccc(-c2nc3ccccc3[nH]2)cc1NC(=O)c1ccc2c(c1)OCO2	-13%	2%	-17%	22%	u	4%
C#C[C@]1(O)CC[C@H]2[C@H]3[C@H](CC[C@@]21C)C1=C(CC(=O)CC1)C[C@@H]3C	x	x	x	14%	-43%[12.7 µM]	x
Cc1ccc2occ(CC(=O)Nc3nnc(C(C)C)s3)c2c1	0%	34%	u	x	7%[59 µM]	-2%
